The results in this text go back to PubChem BioAssay AID1347417 (National Center for Advancing Translational Sciences (NCATS), 2020).

Each structure is given as a SMILES string. Among all 120,000 compounds or so, about 5,300 (4.4%) were called active. Not shown: some 22% with an inconclusive outcome. The call rests on the fitted dose curve; in most records, active means well fitted inhibition curve with a large enough effect; inconclusive means small, poorly fitted or top-dose-only effect; inactive means no such curve, though single readings can be large or run the other way. Shown is part of a subset that was picked to be rich in actives. Where a call stands in place of a potency, no number is given.
Potency means the concentration at half of the fitted maximal effect.

The nature of the assay: qHTS Primary assay for Inhibitors of Plasmodium falciparum Dd2 growth in vitro. Further: nearly all actives have a fitted effect of over 65% in size. To be noted: P. falciparum Dd2 growth, SYBR Green, 72 h; series mostly up to 28.9 µM. A digest of the protocol: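 Infected erythrocytes (Dd2, 0.3% parasitemia, 2.5% hematocrit final) are added to compound in RPMI-1640/Albumax II medium, grown 72 h at 37C in low oxygen, then lysed with saponin/Triton-X containing SYBR Green and read by fluorescence.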
`CCOC(=O)c1scc(-c2ccc(C)cc2)c1S(=O)(=O)Nc1cc(C)ccc1C`: the Potency entry was “inactive”. Consider `CCn1ncc(N2CCC(NC(=O)c3ccccc3OC)CC2)cc1=O`, for which the Potency entry is “inactive”. On the same count and under the same terms, the same measure for `CCOC(=O)c1c(C)[nH]c(C)c1S(=O)(=O)N1CCC(C(=O)Nc2ccc(C)c(Cl)c2)CC1`: “inactive”.

Regarding `CCc1cc(=O)n(CC(=O)Nc2ccc(OC)c(OC)c2)c(N2CCOCC2)n1`, the Potency entry is “inactive”. On to `CCCNC(=O)c1ccc2c(c1)ncn2-c1ccc(C)cc1C`, for which the Potency was 11.2 µM (active). Same read-out and setting: the same measure for `COc1cccc(S(=O)(=O)N2CCCN(C(=O)C3CC3)c3ccccc32)c1`: “inactive”; for `Cc1ccc(-n2cnc3cc(C(=O)NCCC4=CCCCC4)ccc32)cc1Cl`: “inactive”; for `CCc1noc(-c2nnn3c2COC(c2ccc(OC)cc2)C3)n1` (centres undefined): “inactive”. Take `CCOC(=O)c1c(NC(=O)Cc2coc3ccc(CC)cc23)sc2c1CCC2`: the Potency entry was “inactive”. For `O=c1c2ccccc2n(Cc2cccc(Cl)c2)c(=O)n1Cc1ccccc1`, the Potency entry is “inactive”. For `O=C(Nc1ccc2ncnc(N3CCCCC3)c2c1)c1ccc2c(c1)OCO2`, the Potency entry is “inactive”. Same read-out and setting: then `C=C(C)CN(CC)C(=O)c1c(C)oc2c1CN(Cc1cccc(F)c1)CC2`, with 8.91 µM (active).

Take `COc1ccc(CNC(=O)[C@@H]2Cc3cn(Cc4ccncc4)c4cccc(c34)[C@H](CC(C)C)N2)cc1`: the Potency entry was “inactive”. The same measure, in the same setting: then `COCCNC(=O)CC[C@]12CC[C@](C)(O)C[C@H]1C(C)(C)C[C@@H]2NC(=O)c1ccc(C(F)(F)F)cc1`, with “inactive”; and `COc1ccc(-c2noc([C@@H]3CCCN3C(=O)CCc3ccccc3)n2)cc1`, with “inactive”; and `COCCOc1ccnc(-c2noc([C@@H]3CCCN3Cc3ccc(Cl)cc3)n2)c1`, with 3.98 µM (active). On the same count and under the same terms, the same measure for `Cc1ccc(S(=O)(=O)Nc2nc3c(s2)C[C@@H]2[C@](C)(CO)[C@H](O)CC[C@@]2(C)[C@@H]3CC(=O)O)cc1`: “inactive”; for `CN1C(=O)c2cccn2CC1C(=O)N1CCc2ccccc21` (centres undefined): “inactive”. For `Cc1cccc(CC(=O)N2C[C@@H](COc3ccccc3)[C@H](C(N)=O)C2)c1`, the Potency result is “inactive”. Still for that read-out and setting: then `O=C(NCc1ccc(F)cc1)N1CCCC(Cc2noc(-c3ccncc3)n2)C1` (centres undefined), with “inactive”; and `CN(C)C[C@@H]1CN(Cc2ccccn2)C[C@H]1NC(=O)c1cc(Cl)ccc1F`, with “inactive”. `CC#CCn1cc2c3c(cccc31)[C@H](CC(C)C)N[C@H](C(=O)NCc1ccccc1OC)C2`: the Potency entry is “inactive”. `OCc1cccc(-c2cc(C3=CCOCC3)c3cncn3c2)c1`: the Potency entry is “inactive”. The same measure, in the same setting: the same measure for `O=C(c1ccccc1)N1Cc2ccccc2CC2(CCCN2CC2CCNC2)C1` (centres undefined): “inactive”; for `Cc1ccc(C(=O)N2C[C@@H](Oc3cccnc3)C[C@H]2C(=O)N2CCOCC2)s1`: “inactive”; for `O=C1CC(c2ccccc2)N(C(=O)CNC(=O)C2CCC2)CCCCCN1` (centres undefined): “inactive”.

In the case of `COc1ccc(-c2cc(-c3cnc4[nH]ccc4c3)cn3cncc23)cn1`, the Potency is 4.47 µM (active).

As to `CCc1cc(=O)n(CC(=O)Nc2cccc(C(C)=O)c2)c(-c2ccccc2)n1`, the Potency result is “inactive”. Same read-out and setting: then `COc1ccc(-c2nc(CN3CCOC(CN)C3)c(C)o2)c2ccccc12` (centres undefined), with 12.6 µM (active). In the case of `O=C(Nc1cccc(Cl)c1)[C@@H]1C[C@@H](c2ccc(F)cc2)N([S+](=O)([O-])c2cccnc2)C1`, the Potency entry is “inactive”. For the molecule `CC(C)C[C@@H]1N[C@H](C(=O)NCc2ccc(F)cc2)Cc2cn(C)c3cccc1c23`, the Potency is 14.1 µM (active). Still for that read-out and setting: then `COc1ccc(CCNC(=O)c2c3c(nc4ccccc24)C(=O)N(C2CCCCC2)C3)cc1OC`, with “inactive”; and `Cc1ccsc1CN1CCCCCNC(=O)[C@@H]2CCC[C@@H]21`, with “inactive”. Take `COC(=O)c1ccccc1NC(=O)c1cc(-c2ccccc2O)no1`: the Potency was 4.47 µM (active).

As for `Cc1cc(Cn2cc3c4c(cccc42)[C@H](CC(C)C)N[C@H](C(=O)N2CCCCCC2)C3)no1`, the Potency entry was “inactive”. For `CC(C)c1csc(CN2CCN(c3ncccc3C#N)CC2)n1`, the Potency entry is “inactive”. On the same count and under the same terms, the same measure for `Cc1oc(-c2cccs2)nc1CN1CCOC(Cc2ccccc2)C1` (centres undefined): “inactive”; for `COc1ccc(CNC(=O)Cn2cccc2-c2nc(-c3ccc(F)cc3)no2)cc1`: “inactive”; for `CCOC(=O)C1CCN(C(=O)C2(c3ccc(NS(C)(=O)=O)cc3)CCCCC2)CC1`: “inactive”.

On to `Oc1ccc(-c2nc(C3CC3)nc3c2CCN(Cc2cccc(F)c2)CC3)cc1`, for which the Potency result is “inactive”. Regarding `CCOC(=O)c1c(C)[nH]c(CCC(=O)NCCCN2CCN(c3cccc(Cl)c3)CC2)c1C`, the Potency entry is “inactive”. Same read-out and setting: the same measure for `CN1CCOC(CNc2ncc(C(C)(C)C(=O)O)c(N3CCOCC3)n2)C1` (centres undefined): “inactive”. On the same count and under the same terms, then `CC(=O)N1CCCN(Cc2nnc(C(=O)N3CCC[C@@H]3C(c3ccccc3)c3ccccc3)n2-c2ccccc2)CC1`, with “inactive”; and `O=C(c1ccc(F)cc1)N1CCCC(c2nn(-c3cccc(Cl)c3)c(=O)[nH]2)C1` (centres undefined), with “inactive”. For the molecule `CC(=O)NC[C@@H]1C=C(C)[C@H](CC(=O)N2CCCC2)C[C@H]1C(C)C`, the Potency result is “inactive”. The same measure, in the same setting: the same measure for `Cc1c(CNC(=O)c2ccc3c(c2)[nH]c(=O)n3C2CCC(O)CC2)cnn1C` (centres undefined): “inactive”; for `CCn1cc(CN2CCC(N3CC(OCC4CC4)C34CCCCC4)CC2)cn1` (centres undefined): 1.41 µM (active). On to `Cc1ccccc1Nc1nn2c(=O)c3ccc(C(=O)NCCc4ccc(Cl)cc4)cc3nc2s1`, for which the Potency is 3.16 µM (active). Still for that read-out and setting: the same measure for `COc1cc(NC(=O)c2nc3ccccc3nc2C)cc(OC)c1OC`: “inactive”; for `O=C(C1CCOCC1)N1CCC2(CC1)CC(N1CCCC1)CCO2` (centres undefined): “inactive”.

`Cc1noc(-c2cccn3c(CNC(=O)CCc4ccccc4)nnc23)n1`: the Potency entry was “inactive”.

Take `Cc1nn(-c2cccc(Br)c2)c(C)c1[C@@H]1C=C[C@@H](NC(=O)CC2(CC(=O)O)CCCC2)C1`: the Potency entry was “inactive”. `CN(CC1CCOC1)C(=O)c1ccc(F)cc1F` (centres undefined): the outcome was “inactive [at 5.79 µM]”. Consider `O=C(Cc1ccc(OC(F)(F)F)cc1)N1CC2CC(C1)[C@H]1CCCC(=O)N1C2` (some centres undefined), for which the Potency entry was “inactive”. For the molecule `Cc1oc2ccn(Cc3ccccc3F)c(=O)c2c1C(=O)NCc1cccnc1`, the Potency result was “inactive”. Turning to `O=C(Nc1ccc(F)cc1F)N1CCC2(CC1)SCC(=O)N2c1ccc(Cl)cc1`, the Potency entry was “inactive”. As to `COc1ccc(CN2CC[C@@H]3CN(S(C)(=O)=O)[C@@H]3C2)c(OC)c1`, the Potency entry was “inactive”. On the same count and under the same terms, the same measure for `Cc1cc(C)cc(C(=O)Nc2ccc3c(N4CCCC4)ncnc3c2)c1`: 0.708 µM (active); for `Cc1cc(N2CCC(NC(=O)c3ccc(N(C)C)cc3)C2=O)ccc1F` (centres undefined): “inactive”; for `O=C(c1cccc(F)c1)N1CCOC[C@H](Oc2ccc(C(F)(F)F)cc2)C1`: “inactive”. As to `COc1ccc(-c2cnc3n2CC(C(=O)NCCCN2CCCC2=O)CC3)cc1` (centres undefined), the Potency entry is “inactive”. Turning to `COc1ccc(-n2c(=O)c3ccccc3n(Cc3ccccc3Cl)c2=O)cc1`, the Potency result is “inactive”. Regarding `N#Cc1ccc(S(=O)(=O)N2CC(n3cc(C(=O)NCc4ccccc4)nn3)C2)cc1`, the Potency entry is “inactive”. For `O=C(CCc1ccccc1)NCCn1cccc1-c1nc(-c2ccc3c(c2)OCO3)no1`, the Potency is 7.08 µM (active).
